Not all results are given here.
aSyn UTR act: Activators working through SNCA 5'UTR binding (MLPCN); 7.1% of 300,000 active; AID 1814; activity score, % (tested at 7.5 µM), hits read low; alpha-synuclein 5'UTR reporter, activators screen; in the data active = activity score below about -60%
The depositor's hits bear a star.

SMILES	aSyn UTR act
COc1cc(/C=C(/C#N)c2nc3ccccc3[nH]2)ccc1OC(=O)c1ccco1	-113.8*
O=C(O)c1ccc(-c2noc(-c3cccc(C(F)(F)F)c3)n2)cc1	-82.6*
COc1cc(/C=N/OCC(=O)NC2CCCCC2)ccc1OCc1ccccc1	-97.4*
O=C(NCc1ccc2c(c1)OCO2)c1ccccc1Cl	-99.6*
COc1ccc(C(=O)N/C(N)=N/c2nc3ccccc3o2)cc1	-215.9*
Cc1ccc2nc(SCC(=O)N3CCCC3)[nH]c2c1	-128.9*
CC(C)c1cc(C(=O)NC2CCCCC2)no1	-147.6*
COc1ccc(NC(=O)C=C(C)C)cc1Cl	-122.2*
Cc1sc(NC(=O)CCCC(=O)O)c(C(N)=O)c1-c1ccccc1	51.8
C/C(=N\Nc1ccc(C(=O)O)cc1)c1nc2ccccc2n1C	-148.1*
Cc1ccc(CC(=O)Nc2cccc(C)n2)cc1	-171.9*
O=C(/C=C/c1ccccc1Cl)NCc1cccs1	-101.4*
COc1ccc(-c2cn3c(C)c(C(=O)Nc4cccc(C)n4)sc3n2)cc1	-97.1*
COc1c(O)ccc(/C=N/NC(=O)c2ccc3c(c2)OCCO3)c1[N+](=O)[O-]	-110.4*
O=C(CSc1nnc(NC(=O)c2ccccc2F)s1)NCc1ccco1	-79.8*
COc1ccccc1N1CCN(S(=O)(=O)CCNC(=O)c2cc(OC)c(OC)c(OC)c2)CC1	60.8
O=C(N/N=C/c1cn(-c2ccccc2)nc1-c1cccs1)c1ccc(Cl)cc1	-65.8*
CCOC(=O)c1ccc(NC(=S)N(CCN(C)C)Cc2cccs2)cc1	53.2
C=CCNc1nc(-c2ccc3c(c2)OCCO3)cs1	-133.7*
c1ccc(-c2nnc(-c3ccccn3)nc2NC2CCCCC2)cc1	101.2
O=c1oc2cc(OCc3c(F)cccc3Cl)ccc2cc1-c1ccccn1	-107.4*
Cc1ccc2c(c1)c1cccc3c1n2CCN3CCC(N)=O	-171.9*
CC1(C)CC(=O)C/C(=N/Nc2nc3ccccc3s2)C1	-66.8*
COc1ccc(/C=C/C(=O)Nc2cccnc2Cl)cc1	-224.2*
Brc1ccc(N=Cc2ccccn2)cc1	-73.1*
SMILES	aSyn UTR act
Cc1ccc(NC(=S)NC2CCCC2)cc1C	-127.9*
CC(C)n1cnc2cc(NCc3ccco3)ccc21	-109.0*
CCOC(=O)Nc1ccc(Oc2ccccc2)cc1	-96.1*
O=C(Nc1ccc(F)cc1)NC1CCCCCCC1	-96.3*
O=C(Nc1nc(-c2ccco2)cs1)c1ccccc1	-180.6*
CCOc1ccc(-c2nnc(-c3cccs3)o2)cc1OCC	-86.0*
Cn1cc(Br)c(C(=O)Nc2sc3c(c2C(N)=O)CCCC3)n1	-114.5*
O=C(O)c1ccc(/C=C/C(=O)c2ccc3c(c2)OCCCO3)cc1	-134.8*
COc1ccc(COc2cc(-c3cccc(OC)c3)nc3ccc(NC(=O)C(C)C)cc23)cc1	-134.5*
O=C(Nc1ccc2oc(-c3ccc4ccccc4c3)nc2c1)c1ccc2c(c1)OCCO2	-113.0*
COc1cc(O)c2c(=O)c(-c3ccc(O[C@@H]4O[C@H](CO)[C@@H](O)[C@H](O)[C@H]4O)cc3)coc2c1	-155.3*
Oc1ccc(Nc2ncnc3c2oc2ccccc23)cc1	-116.0*
O=c1c2c3c(sc2nc2sc(C4CC4)nn12)CCCC3	-130.1*
CC(=O)c1c(C)oc2ccc(OCc3ccccc3)cc12	-70.5*
Cc1cc(NC(=O)c2ccc(Cl)cc2Cl)no1	-185.1*
O=C(/C=C/Nc1cccc(F)c1)c1ccco1	-264.0*
O=C(CSc1n[nH]c(-c2ccccn2)n1)Nc1ccccc1	56.8
Nc1ccc(-c2nc3ncccc3o2)c(Cl)c1	-103.8*
CC(=O)Nc1ccc(-c2nnc(SCC(=O)Nc3ccc4c(c3)oc3ccccc34)n2C)cc1	-92.0*
Cc1nc2c(ccc3c2ccc2nc(C)sc23)s1	-112.5*
Clc1ccc(-c2nc3ccccc3[nH]2)cn1	-63.4*
Cc1ccc(NC(=O)c2ccc(=O)[nH]n2)cc1C	-102.5*
O=c1c(Cl)c(Cl)cnn1Cc1nnc(-c2ccccc2Br)o1	-66.1*
CCOC(=O)c1sc(-c2ccc(OC)cc2)cc1N	-158.4*
Cc1cc(Cl)ccc1NC(=O)C1COc2ccccc2O1 (centres undefined)	-85.5*
SMILES	aSyn UTR act
Cc1ccc(N/C=C2/Sc3ccccc3NC2=O)cc1	-175.0*
O=C(Nc1ccc(O)cc1)c1cc2n(n1)C(C(F)(F)F)CC(c1ccco1)N2 (centres undefined)	-65.8*
O=C(COc1ccc2ccccc2c1)Nc1cccnc1Cl	-77.2*
FC(F)(F)c1ccccc1/C=N/Nc1ccccn1	-93.5*
COc1ccc(NC(=O)N2CCCC(c3nc(-c4ccc(OC)cc4)no3)C2)cc1 (centres undefined)	-93.9*
Cc1cc(NC(=O)COc2ccccc2)ccc1Cl	-95.8*
CS(=O)(=O)c1ccccc1COC(=O)Nc1ccc(Cl)cc1	-69.6*
O=C(Oc1ccc(N2C(=O)CCC2=O)cc1)c1ccccc1Cl	59.2
N#CCc1nc(CSc2nc3ccccc3s2)cs1	-115.7*
S=C(Nc1ccc(Nc2ccccc2)cc1)NN1CCOCC1	-99.2*
O=C(c1ccccc1)c1c(O)nc(-c2ccccc2)n(-c2ccccc2)c1=O	-67.5*
CCN1/C(=C/c2ccc3cc(C)ccc3[n+]2CC)Sc2ccccc21	99.9
Cc1cc(C)c(C)c(OCC(=O)O/N=C(\N)c2ccccn2)c1	-109.8*

From PubChem BioAssay
